Active and inactive are the calls of the source.
Assays:
[1] = biological target: Albumin (Bos taurus) (UniProt P02769); experiment: bovine serum albumin binders on microarray, profiling panel, artefact control for SMM control protein annotation, biochemical, small-molecule microarray, Alexa647 label, 635/667 nm fluorescence (AID 1118); conditions: BSA-A647 binding, fluorescence 635 nm, higher = more signal;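 note: score merges 667 nm emission intensity and signal-to-noise per printed compound spot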
Chain of Albumin (Bos taurus) (P02769 whole entry, looked up): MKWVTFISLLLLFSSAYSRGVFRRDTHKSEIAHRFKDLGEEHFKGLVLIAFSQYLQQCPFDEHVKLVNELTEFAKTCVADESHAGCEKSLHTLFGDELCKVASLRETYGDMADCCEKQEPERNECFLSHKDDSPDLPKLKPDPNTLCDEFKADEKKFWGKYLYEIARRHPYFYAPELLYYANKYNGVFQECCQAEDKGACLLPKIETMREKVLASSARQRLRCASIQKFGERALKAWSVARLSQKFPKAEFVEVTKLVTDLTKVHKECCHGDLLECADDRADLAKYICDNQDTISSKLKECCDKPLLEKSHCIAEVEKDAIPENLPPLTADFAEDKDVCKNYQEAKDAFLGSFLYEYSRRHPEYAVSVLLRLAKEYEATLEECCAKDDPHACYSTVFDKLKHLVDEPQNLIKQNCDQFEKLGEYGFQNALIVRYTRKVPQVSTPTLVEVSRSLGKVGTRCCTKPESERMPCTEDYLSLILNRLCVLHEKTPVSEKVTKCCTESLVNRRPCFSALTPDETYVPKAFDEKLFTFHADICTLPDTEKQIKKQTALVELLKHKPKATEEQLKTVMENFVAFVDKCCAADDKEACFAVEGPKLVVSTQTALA

[2] = small-molecule microarray binders of probe aXIP, primary screen, biochemical, NeuroSMM set, 635/667 nm fluorescence (AID 1119); conditions: higher = more signal, called active from +8 up or from −8 down;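 note: probe is the protein aXip251-270 applied at 1 µg/mL to compound-printed slides; binding of probe to printed compounds measured as 667 nm fluorescence plus signal to noise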
[3] = small-molecule binders of probe aNOTCH3, primary screen, biochemical, small-molecule microarray, 635/667 nm fluorescence (AID 1120); conditions: higher = more signal;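 note: probe is a biotin-tagged antibody raised against NOTCH3 rather than NOTCH3 protein; score merges spot fluorescence near 667 nm with spot signal to noise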
[4] = small-molecule binders of probe aNOTCH2, primary screen, biochemical, small-molecule microarray, 635/667 nm fluorescence (AID 1121); conditions: higher = more signal;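 note: score merges feature fluorescence read at 667 nm with its signal to noise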
[5] = biological target: Carbonic anhydrase 2 (Homo sapiens) (UniProt P00918); experiment: CAII small-molecule binders, profiling panel, biochemical, small-molecule microarray, Alexa647-labelled CAII (AID 1122); conditions: CAII-A647 binding fluorescence, higher = more signal
[6] = COS7 lysate on small-molecule microarray, probe aHis, 635 nm (AID 1123); conditions: COS7 cell lysate, fluorescence, higher = more signal;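 note: z-score combines 667nm fluorescence intensity with signal-to-noise per printed compound spot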
[7] = compound binding in COS7 lysate, probe aLAP1, primary screen, cell lysate, small-molecule microarray (AID 1124); conditions: probe aLAP1, fluorescence, higher = more signal;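 note: lysate comes from COS7 cells expressing LAP1 and is applied at 0.3 µg/mL; score merges spot fluorescence near 667 nm with signal-to-noise over triplicate slides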
[8] = system: Sam68 (KHDRBS1); experiment: Sam68 small-molecule binders, primary screen, biochemical, small-molecule microarray, 635 nm fluorescence (AID 1125); conditions: small-molecule microarray binding, higher = more signal;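 note: score merges 667 nm channel intensity with signal to noise over triplicate slides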
[9] = system: Chordin-like protein 2 (CHRDL2); experiment: CHRDL2 small-molecule binders, primary screen, biochemical, small-molecule microarray, 635 nm fluorescence (AID 1126); conditions: small-molecule microarray binding, fluorescence 635 nm; higher = more signal;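 note: printed compound slides probed with Chrdl2 protein at 4 µg/mL for 1 h at 4 C; score merges 667 nm emission intensity with signal to noise over three replicate slides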
[10] = biological target: Concanavalin-A (Canavalia ensiformis) (UniProt P02866); experiment: ConA small-molecule binders, primary screen, artefact control for SMM control protein annotation, biochemical, small-molecule microarray, Alexa647 label, 635 nm (AID 1127); conditions: ConA-A647 binding fluorescence, higher = more signal;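 note: z combines 667 nm emission intensity with signal-to-noise across three replicate slides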
Chain of Concanavalin-A (Canavalia ensiformis) (P02866 whole entry, looked up): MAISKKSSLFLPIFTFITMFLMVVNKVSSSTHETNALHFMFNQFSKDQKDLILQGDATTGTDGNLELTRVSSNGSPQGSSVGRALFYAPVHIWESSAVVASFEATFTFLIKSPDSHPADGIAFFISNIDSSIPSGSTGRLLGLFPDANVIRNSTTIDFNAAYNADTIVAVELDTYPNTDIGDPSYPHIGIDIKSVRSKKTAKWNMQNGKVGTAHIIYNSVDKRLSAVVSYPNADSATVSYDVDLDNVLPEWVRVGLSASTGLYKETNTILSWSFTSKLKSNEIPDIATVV

Compound | composite z-score [1] | composite Z-score [2] | composite z-score [3] | composite z-score [4] | composite z-score [5] | composite z-score [6] | composite z-score [7] | composite z-score [8] | composite z-score [9] | composite z-score [10]
O=C1C2=CC[C@H]3C(=O)N(Cc4ccc5c(c4)OCO5)C(=O)[C@H]3[C@H]2[C@H](O)[C@@H]2O[C@H]12 | -0.176 | 0.0248 (inactive) | -0.0229 | -0.14 | -0.0365 | -0.142 | 0.397 | 0.21 | 0.529 | 0.534
COC(=O)[C@@H]1CCCN1C(=O)[C@@H](C)CO | 0.448 | -0.505 (inactive) | 0.0042 | -0.16 | 0.192 | 0.84 | -0.436 | 0.95 | 0.584 | 0.873
CS(=O)(=O)CCOC(=O)C1=CC(CCCO)=CC(c2cccs2)N(Cc2cccc(OC(F)(F)F)c2)C=C1C(=O)OCCS(C)(=O)=O (stereo not given) | 1.03 | 0.0987 (inactive) | 0.106 | -0.0358 | 0.809 | 1.1 | 0.678 | 1.18 | -0.607 | 1.16
C=C(CCCC)C(=O)CC[C@@H](OC(C)=O)c1cccc(OCCO)c1 | -0.528 | 0.0491 (inactive) | -0.0933 | -0.193 | 0.767 | -0.022 | 0.953 | -0.106 | 0.582 | 0.259
CCCNC(=O)OC[C@H]1O[C@H](CCON=C2[C@H]3CCn4c(=O)n(-c5ccccc5)c(=O)n4[C@H]3[C@H](O)[C@@H]3O[C@H]23)C=C[C@@H]1Oc1ccc(OC)cc1 | 0.704 | 2.63 (inactive) | -0.0377 | -0.0444 | 0.167 | 0.73 | 0.587 | 0.522 | 0.318 | 0.216
COC(=O)[C@H](C)NC(=O)CCC1CC(OC(=O)NCc2cccc3ccccc23)CC2(CCCC(COC(=O)NCC3CCCCC3)O2)O1 (stereo not given in full) | -0.409 | -0.551 (inactive) | 0.175 | -0.0984 | 0.612 | 1.61 | 0.486 | 1.29 | 0.62 | 1.12
C=CCN1C(=O)[C@]2(O[C@H](CCn3cc(CCO)nn3)[C@@H]([Si](C)(C)c3ccc(OC)cc3)[C@@H]2C)c2cc(N3CCOC3=O)ccc21 | 0.617 | -0.217 (inactive) | -0.161 | -0.104 | 0.368 | 1.88 | 1.21 | 0.448 | -0.34 | 1.13
CO[C@@H]1COC(=O)CC=C[C@@H](C)[C@@H]2C=C[C@@H](O)[C@@H](COC(=O)CC=C[C@H]1C)O2 | -0.805 | 0.142 (inactive) | 0.0864 | -0.16 | -0.235 | -0.635 | 0.156 | 0.228 | 1.38 | -0.363
CC=CC1=C(CO)[C@H](O)[C@H]2O[C@H]2[C@H]1O | -0.15 | 0.0448 (inactive) | -0.113 | -0.146 | -0.173 | -0.188 | -0.182 | 0.278 | 1.09 | 0.291
CCCC[C@H]1OB(O)C[C@H]2C1=C(C)C[C@H]1C(=O)N(C)C(=O)[C@H]12 | 0.748 | 0.506 (inactive) | 0.16 | -0.117 | 0.328 | 0.326 | 0.308 | 1.08 | 0.311 | 0.321
CN(C)c1ccc(C(O)C2C=CC3C(=O)N(c4ccccc4)C(=O)C3N2Nc2ccccc2F)cc1 (stereo not given) | 0.62 | -0.122 (inactive) | 0.134 | 0.0605 | 0.522 | 1.11 | -0.301 | 0.87 | -0.371 | 0.676
COCCOC(=O)N1C(=O)[C@@]2(c3cc(C#CCNC(N)=O)ccc31)[C@H](c1ccc(O)cc1)N1[C@H](c3ccccc3)[C@H](c3ccccc3)OC(=O)[C@H]1[C@@H]2C(=O)N1CCCCCCC1 | -0.466 | -0.624 (inactive) | 0.207 | -0.108 | 0.244 | 0.734 | 0.382 | 1.3 | 1.15 | 0.615
CO[C@@H]1COC(=O)CCC[C@@H](C)[C@H](OC)COC(=O)CCC[C@H]1C | -0.27 | 0.231 (inactive) | -0.0967 | -0.0907 | -0.277 | -0.307 | -0.0693 | -0.12 | 0.777 | -0.302

From PubChem BioAssay
